MLL AF4-AF9 inh = inhibitors of AF4 peptide binding to AF9, primary screen, biochemical, AlphaScreen, biotin-AF4 peptide, FLAG-AF9, single point; inhibition, % at 10 µM; 0.47% of 350,000 active; Protein AF-9 (Homo sapiens), P42568; AID 651704, 2012;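 active = every replicate reaching a set inhibition limit, whatever the replicate mean, cut at about 25% in these data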
RAD52 inh = RAD52 DNA annealing inhibitors, primary screen, biochemical, FRET, single point, set 2. 0.46% of 360,000 active. DNA repair protein RAD52 homolog (Homo sapiens), P43351. inhibition, % at 18.7 µM. recombinant RAD52 DNA annealing, FRET fluorescence;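 active = every replicate showing at least 50% inhibition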
dFosB activator = activators of delta FosB homodimer, primary screen, biochemical, fluorescence polarization, TAMRA-CDK5 oligo, single point; 0.99% of 340,000 active; purified delta FosB; percent of positive-control signal above neutral wells; activation, % at 25 µM;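 active = mean activation above about 17%, with every replicate also reaching it, limit read from the data, passing the limit was not always enough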
Target sequence (P13346 whole entry, looked up): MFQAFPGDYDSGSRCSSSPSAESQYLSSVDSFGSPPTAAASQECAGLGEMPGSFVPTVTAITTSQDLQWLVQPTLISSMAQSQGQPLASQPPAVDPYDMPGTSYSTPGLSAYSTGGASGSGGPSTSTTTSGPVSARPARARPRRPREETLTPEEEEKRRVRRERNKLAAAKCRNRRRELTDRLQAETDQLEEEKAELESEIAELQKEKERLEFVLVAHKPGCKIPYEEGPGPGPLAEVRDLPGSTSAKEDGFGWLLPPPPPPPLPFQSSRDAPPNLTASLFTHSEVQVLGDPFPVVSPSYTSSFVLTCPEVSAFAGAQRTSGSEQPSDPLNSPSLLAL
GSIS activator = GLuc luminescence reporter in INS-1E cells, primary screen for activators of glucose-dependent secretion of insulin | INS-1E GLuc reporter insulin secretion, 2-3 h | activation, % at 16.6 µM | 0.61% of 370,000 active | AID 743287, 2014;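 active = lowest replicate activation of at least 40%, so every replicate reaches that level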
DENV2 CPE = inhibitors of DENV2 cytopathic effect, primary screen, cell-based, plate reader, single concentration | CPE inhibition, % at 9.99 µM | DENV2-infected cells, cytopathic effect rescue | 1.7% of 350,000 active; in the data active = CPE inhibition above about 20%, passing the limit was not always enough; tested in BHK-21 cells
RAD54 branch = inhibitors of human RAD54 branch migration, primary screen, biochemical, fluorescence, single point. RAD54 Holliday junction branch migration, FAM/BHQ fluorescence. inhibition, % at 10.4 µM. 0.14% of 360,000 active. AID 602329, 2012;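 active = mean normalized replicate activity at least 40 and at least half of replicates scoring 40 or more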;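 also: inhibitors cause a drop in the FAM fluorescence signal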
A number is an active result; - = inactive; ? = inconclusive; . = not tested or not shown. Most compounds without a hit are left out; they make up all but 3.1% or so of the library.

SMILES	MLL AF4-AF9 inh	RAD52 inh	dFosB activator	GSIS activator	DENV2 CPE	RAD54 branch
Cc1cc(O)c(C(C)C)cc1NC(=S)Nc1cc(C(C)C)c(O)cc1C	-	-	-	.	74	.
O=C(NC1CCCC1)[C@@H]1[C@@H](CO)[C@@H]2Cn3c(ccc(-c4ccccc4)c3=O)[C@H]1N2CC1CC1	-	-	.	-	25	.
CCC(=O)N1C[C@H]2[C@@H](c3ccccc31)[C@H](CO)N2Cc1cc(F)ccc1F	-	-	.	-	-	-
CCCn1c2ccccc2c2nc3ccccc3nc21	.	.	-	.	.	-
COc1ccc(-c2nn(-c3ccccc3)cc2/C=N/N=C(N)N)cc1OC	.	.	68	-	.	.
CO[C@@H]1CN(C)C(=O)c2ccc(NC(=O)CC(F)(F)F)cc2OC[C@H](C)N(C(C)=O)C[C@@H]1C	-	-	.	-	108.0	.
CC(C)CC#Cc1ccc2c(c1)O[C@H](CN(C)C(=O)c1cccc(F)c1)[C@@H](C)CN([C@@H](C)CO)S2(=O)=O	-	-	.	-	24	-
Cc1cc(Br)cc(Cl)c1OC(=O)c1cnccn1	-	-	-	-	-	-
CCC(=O)N(C)C[C@@H]1Oc2ncc(-c3ccc(C#N)cc3)cc2C(=O)N([C@@H](C)CO)C[C@@H]1C	-	-	.	-	?	-
C[C@H](CO)N1C[C@H](C)[C@H](CN(C)S(=O)(=O)c2ccc(F)cc2)OCCCC[C@H](C)Oc2ccc(NC(=O)Nc3ccc(F)cc3)cc2C1=O	.	.	.	-	-	-
CS(=O)(=O)N1CCCCN2[C@H](CO)[C@@H](c3ccc(C4=CCCC4)cc3)[C@H]2C1	28.3	.	.	-	-	-
C[C@@H]1CN([C@@H](C)CO)C(=O)c2cc(NC(=O)CCCN(C)C)ccc2O[C@@H](C)CCCCO[C@@H]1CN(C)S(=O)(=O)c1ccccc1	-	-	.	-	31	-
CCOC(=O)[C@@H]1[C@H]2COc3ccc(Br)cc3[C@@H]2N2C(=O)N(c3cccc(Cl)c3)C(=O)[C@@]12C	-	-	-	-	68	-
C[C@@H](O)C#Cc1ccc([C@@H]2[C@H](CO)N3CCCCN(C(=O)c4ccncc4)C[C@@H]23)cc1	-	-	.	-	-	-
Cc1nc2scc(C)n2c(=O)c1S(=O)(=O)Nc1ccc(N2CCN(C(=O)C(C)C)CC2)cc1	-	-	-	-	51	-
COc1cccc(S(=O)(=O)N2C[C@@H]3N[C@H](C2)C3c2ccc(-c3ccccc3C)cc2)c1 (stereo partly specified)	-	-	.	-	-	.
O=C(C[C@H]1CC[C@@H]2[C@H](COC[C@H](O)CN2C(=O)c2ccccn2)O1)N1CCN(c2ccccc2)CC1	-	-	.	-	39	-
Cc1cc(OCC(=O)Nc2ccc(N3CCCC3)cc2)cc(C)c1Cl	.	.	65	.	.	-
COc1ccc(S(=O)(=O)N(C)C[C@@H]2Oc3ncc(-c4ccncc4)cc3C(=O)N([C@@H](C)CO)C[C@@H]2C)cc1	-	-	.	-	50.8	-
CC(=O)c1sc(NC(=O)c2ccc(C(C)(C)C)cc2)nc1C	-	-	-	-	-	-
COc1ccc(CCNC(=O)Cn2nnc(C(=O)Nc3ccc(Br)cc3)c2N)cc1OC	-	-	-	-	-	-
COc1ccc(C#Cc2ccc([C@H]3[C@@H](CO)N4CCCCN(S(=O)(=O)c5ccccc5)C[C@@H]34)cc2)cc1	-	-	.	-	82	-
CN1CCN(C(=O)c2c(O)c3cccc4c3n(c2=O)CCC4)CC1	.	.	-	.	.	-
COc1ccccc1Nc1nc(NCCCCO)nc(N2CCCC2)n1	-	-	-	.	86	-
C/C=C/c1ccc([C@H]2[C@@H](CO)N(CC3CCCC3)C23CN(C(=O)CC)C3)cc1	-	-	.	-	28.8	.
SMILES	MLL AF4-AF9 inh	RAD52 inh	dFosB activator	GSIS activator	DENV2 CPE	RAD54 branch
O=C(N[C@H]1CC[C@@H](CC(=O)N2CCCCC2)O[C@@H]1CO)c1ccccn1	-	-	.	-	-	-
COc1ccc(NC(=O)N(C)C[C@@H]2OCCCC[C@@H](C)Oc3ccc(NC(=O)Nc4ccc5c(c4)OCO5)cc3C(=O)N([C@H](C)CO)C[C@@H]2C)cc1	-	-	.	-	-	-
N#C[C@H]1[C@@H](c2ccccc2-c2ccccc2F)[C@H](CO)N1C(=O)c1cccc(F)c1	-	-	.	-	-	.
CN1c2ccc(Br)cc2[C@H]2[C@H](CCN2S(=O)(=O)c2ccccc2F)[C@@H]1CO	-	-	.	-	40	-
C[C@H]1CN([C@@H](C)CO)C(=O)c2cccc(NS(=O)(=O)c3ccc(Cl)cc3)c2O[C@H]1CN(C)S(=O)(=O)c1cccs1	-	-	.	-	-	-
COc1ccc(CN(C)C[C@@H]2OCCCC[C@H](C)Oc3ccc(NC(=O)NC(C)C)cc3C(=O)N([C@H](C)CO)C[C@H]2C)cc1	-	-	.	-	-	-
O=C(C[C@H]1C=C[C@@H](NC(=O)Cc2ccccn2)[C@@H](CO)O1)NCCc1ccccc1	-	-	.	-	-	.
C[C@H](CO)N1C[C@H](C)[C@@H](CN(C)S(=O)(=O)c2ccccc2)Oc2ccc(N(C)C)cc2C1=O	-	-	.	-	-	-
CCOC(=O)c1cn(CC)c2cc3c(cc2c1=O)OCO3	-	-	-	-	24.7	-
CCCCc1nc(N)c(C#N)c(-c2ccco2)c1CCC	-	-	-	61.6	-	-
O=C(c1cccc(Cl)c1)N1CCC2(CC1)NCCc1[nH]cnc12	-	-	-	-	27	-
COC(=O)c1ccc(NC(=O)c2ccc(NC(=O)c3ccco3)cc2)cc1	-	-	122	-	-	-
COc1ccccc1-c1cn(CC[C@H]2CC[C@@H](NC(=O)NC(C)C)[C@H](CO)O2)nn1	-	-	.	-	28	-
CCOc1ccccc1-c1c2cc(O)c(=O)cc-2oc2cc(O)c(O)cc12	.	.	51	.	.	.
C[C@@H]1CN([C@H](C)CO)C(=O)c2cc(NC(=O)c3ccccc3)ccc2O[C@@H](C)CCCCO[C@@H]1CN(C)S(=O)(=O)c1ccc(F)cc1	-	-	.	-	98.1	-
O=C(NCC1CCCCC1)[C@@H]1[C@@H](CO)[C@@H]2Cn3c(ccc(-c4cccnc4)c3=O)[C@H]1N2	-	-	.	-	106	.
O=C(C[C@H]1C[C@@H]2c3cc(NC(=O)NC4CCCC4)ccc3O[C@@H]2[C@H](CO)O1)NCCc1ccccc1	-	-	.	-	-	-
CC(=O)N(C)C[C@@H]1Oc2cc(/C=C/c3ccccc3)ccc2S(=O)(=O)N([C@@H](C)CO)C[C@H]1C	-	-	.	-	-	-
COc1ccc(OC)c(NC(=O)Nc2nc(C(N)c3ccccc3Cl)cs2)c1 (stereo unspecified)	26	-	.	-	-	-
COC(=O)C1=C(C)N(Cc2ccccc2C(F)(F)F)C(=NCc2ccc(OC)cc2)NC1c1cccc(F)c1 (stereo unspecified)	.	-	.	-	-	.
